Laboratory results from PubChem BioAssay (NCI).
Compounds without any hit were thinned out: in the full panel of roughly 83,000, 20% have a hit.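 Compound tested at a single concentration for 48 hours in 96-well plates; a percent growth value below 10 was scored as active.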 Calls of active or inactive are those of the source.

Legend:
Experiment in all cases: NCI-60 one-dose screen, 48 h (100 = growth as untreated, 0 = no growth, -100 = all killed)
Details in all cases: 10 µM
[1] = system: NCI-H23 lung
[2] = system: NCI-H226 lung
[3] = system: NCI-H322M lung
[4] = system: HOP-62 NSCLC
[5] = system: NCI-H460 lung
[6] = system: HOP-92 NSCLC
[7] = system: NCI-H522 lung
[8] = system: A549/ATCC NSCLC
[9] = system: 786-0 renal
[10] = system: DU-145 prostate
[11] = system: K-562 leukemia
[12] = system: MALME-3M melanoma
[13] = system: MDA-MB-231 breast
[14] = system: RXF 393 renal
[15] = system: SF-268 CNS
[16] = system: SF-295 CNS
[17] = system: SF-539 CNS
[18] = system: UACC-257 melanoma
[19] = system: M14 melanoma
[20] = system: COLO 205 colon

Measured: growth

COc1cc2ccnc(C=O)c2cc1OC
inactive: [1] 83.5% | [2] 101% | [3] 87.5% | [4] 89.7% | [5] 107% | [6] 51.2% | [7] 68.4% | [8] 101% | [9] 99.9% | [10] 69.8% | [11] 31.2% | [12] 58.8% | [13] 75.3% | [14] 67.6% | [15] 92% | [16] 96.5% | [17] 65.6% | [18] 83.2% | [19] 67.8%

Fc1ccc(Nc2ccnc(N3CCN(c4ccnc5cc(Cl)ccc45)CC3)n2)cc1
inactive: [1] 44.5% | [2] 54% | [3] 65.5% | [4] 62.8% | [5] 38% | [7] 43.4% | [8] 25% | [9] 37.1% | [10] 77% | [11] 16% | [12] 52.9% | [13] 56% | [14] 66.7% | [15] 72.4% | [16] 39.6% | [17] 51.4% | [18] 61.1% | [19] 43.4%
active: [6] -7.36%

Cn1cnc([N+](=O)[O-])c1Sc1nnc(-c2ccccc2)c(-c2ccccc2)n1
inactive: [1] 79.5% | [2] 77.1% | [3] 102% | [4] 97.3% | [5] 113% | [6] 71.1% | [7] 85.4% | [8] 114% | [9] 85.4% | [20] 90.2% | [10] 81.9% | [11] 51% | [13] 102% | [15] 85.1% | [16] 87.7% | [17] 111% | [18] 79.9% | [19] 76.9%

CCC1(C)OC(=O)NC1=O (stereo not drawn)
inactive: [1] 96% | [2] 93.1% | [3] 105% | [4] 71.1% | [5] 111% | [6] 93.2% | [7] 84.5% | [8] 79.2% | [9] 99.6% | [10] 111% | [11] 91.7% | [12] 106% | [13] 109% | [14] 121% | [15] 103% | [16] 103% | [17] 99.1% | [18] 90.9%

COc1c(-c2c3sc(=O)[nH]c3nc3c2c(=O)[nH]n3C(C)C)cc2c(c1OC)OCO2
inactive: [1] 100% | [2] 85.8% | [3] 92.2% | [4] 94.5% | [5] 107% | [6] 72.2% | [7] 86% | [8] 95.8% | [9] 86.5% | [10] 108% | [11] 86% | [12] 80.3% | [13] 108% | [14] 110% | [15] 102% | [16] 88.3% | [17] 94.8% | [18] 99.7% | [19] 93.8%

COc1ccc(Cn2cc3c(c2-c2cc(OC)c(OC)c(OC)c2)CCc2cnoc2-3)cc1N
active: [5] -9.29% | [10] 1.73% | [16] -16.9% | [17] 5.21% | [19] 6.22%
inactive: [1] 15.8% | [2] 12.7% | [3] 14.9% | [4] 47.4% | [6] 80.8% | [7] 32.3% | [8] 28.5% | [9] 15.8% | [11] 15% | [13] 19.5% | [14] 35% | [15] 15.4% | [18] 65.9%

COc1ccc(-c2nnc(N3CCN(C(=O)CN4CCN(c5ccc(Cl)cc5)CC4)CC3)nc2-c2ccc(OC)cc2)cc1
inactive: [1] 68.1% | [2] 73.6% | [3] 92.7% | [4] 88.4% | [5] 46.8% | [6] 80.3% | [7] 69.8% | [8] 58.8% | [9] 70.8% | [10] 80.2% | [11] 32% | [12] 80.8% | [13] 78.7% | [14] 53.6% | [15] 69% | [16] 45.2% | [17] 82.2% | [18] 70.2% | [19] 71.4%

O=C1/C(=C/c2ccc(O)cc2)CSc2ccc(Cl)cc21
inactive: [1] 91.3% | [2] 82.2% | [3] 92.3% | [4] 90.9% | [5] 96.5% | [6] 75.6% | [8] 86.7% | [9] 85.5% | [10] 102% | [11] 64% | [12] 111% | [13] 77.5% | [14] 91.1% | [15] 93% | [16] 91.6% | [17] 85.5% | [18] 100% | [19] 88.8%
active: [7] -26.2%

O=C(NNc1nc(N2CCCC2)nc(N2CCCC2)n1)c1ccccc1
inactive: [1] 99.3% | [2] 107% | [3] 94.9% | [4] 101% | [5] 117% | [6] 83.5% | [7] 94.2% | [8] 104% | [9] 121% | [20] 109% | [10] 107% | [13] 100% | [14] 116% | [15] 106% | [16] 128% | [17] 113% | [18] 96.6% | [19] 132%

COc1cccc(-c2nnc(COc3ccc(-c4nc5ccccc5[nH]4)cc3OC)o2)c1
inactive: [1] 92.7% | [2] 105% | [3] 97.6% | [4] 108% | [5] 96.5% | [6] 93.8% | [7] 96.7% | [8] 97.1% | [9] 96.2% | [10] 98.9% | [11] 55.5% | [12] 89.9% | [13] 91.7% | [14] 104% | [15] 103% | [16] 101% | [17] 104% | [18] 109% | [19] 103%

CCN(CCCNC(=O)Cc1cc(=O)oc2cc(N(C)C)ccc12)CCNc1ccnc2cc(Cl)ccc12
inactive: [1] 94.9% | [2] 93.1% | [3] 91% | [4] 85.6% | [5] 92.3% | [6] 59.5% | [7] 56.8% | [8] 93.4% | [9] 86.3% | [10] 109% | [12] 88.2% | [13] 78.7% | [14] 74.6% | [15] 92.1% | [16] 80.5% | [17] 25.2% | [18] 41.9% | [19] 11.5%
active: [11] 0.722%

Fc1cc(-c2ncc(-c3cc(F)c(F)c(F)c3)c(NC3CCCCCC3)n2)cc(F)c1F
inactive: [1] 102% | [2] 95.9% | [3] 102% | [5] 102% | [6] 88.8% | [7] 120% | [8] 85.6% | [9] 98.3% | [20] 115% | [10] 105% | [11] 101% | [12] 140% | [13] 104% | [14] 96.1% | [15] 107% | [16] 90.1% | [17] 105% | [18] 87.6% | [19] 109%

c1ccc(COCC[P+](c2ccccc2)(c2ccccc2)c2ccccc2)cc1
active: [1] -10.1% | [5] 3.37% | [6] -29.9% | [7] -9.64% | [8] 8.47% | [20] -41.2% | [11] 3.16% | [12] 4.01% | [13] 5.14% | [16] -46% | [18] -22.7%
inactive: [2] 28.5% | [3] 10.4% | [9] 16.9% | [10] 15% | [14] 29.6% | [15] 15.4% | [17] 18.5% | [19] 10.9%

N=C(N)c1ccc(-c2ccc(-c3ccccc3)s2)cc1F
active: [1] -65.9% | [2] -62.7% | [3] -88.5% | [5] -79.5% | [6] -83.7% | [7] -75.2% | [8] -74.2% | [9] -85% | [20] -78.1% | [10] -95.5% | [11] -70.8% | [12] -76.7% | [13] -82.3% | [14] -86.9% | [15] -84.6% | [16] -77.9% | [17] -97.3% | [18] -84.1% | [19] -93.1%

O=[N+]([O-])c1ccc2c(c1)Cc1cc(I)ccc1-2
inactive: [1] 99.4% | [2] 97.7% | [3] 104% | [5] 98.4% | [6] 89.4% | [7] 95.7% | [8] 94.7% | [9] 90% | [20] 108% | [10] 116% | [11] 95.6% | [13] 102% | [14] 101% | [15] 103% | [16] 82.5% | [17] 116% | [18] 108%

O=c1c2cccc3c(Nc4ccc(Br)cn4)ccc(c32)c2nc3ccccc3n12
inactive: [1] 81.3% | [2] 93.2% | [3] 77.9% | [5] 86.6% | [6] 62.4% | [7] 89.4% | [8] 106% | [9] 96.9% | [20] 88.2% | [10] 99.4% | [11] 101% | [12] 96.3% | [13] 66.2% | [14] 99.8% | [15] 98.3% | [16] 87.1% | [17] 89.9% | [18] 102% | [19] 96.8%
